Test system: HEK293 WT BDD-FVIII-Gluc
Test: secreted FVIII-Gluc luciferase Z-score vs DMSO control; higher = more FVIII-Gluc secretion
Conditions: 5 µM
Procedure: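 Natural plant-compound library (480 compounds, ST catalogue IDs) screened on HEK293 cells stably expressing WT BDD-FVIII-Gaussia luciferase fusion at 5 µM. Secreted Gluc activity in the medium is given as a Z-score relative to DMSO controls.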

Row | Structure (SMILES) | secreted FVIII-Gluc luciferase Z-score
1 | O=C(O)c1cc(O)c2c(c1)[C@@H]([C@H]1c3cc(C(=O)O)cc(O)c3C(=O)c3c(O[C@@H]4O[C@H](CO)[C@@H](O)[C@H](O)[C@H]4O)cccc31)c1cccc(O[C@@H]3O[C@H](CO)[C@@H](O)[C@H](O)[C@H]3O)c1C2=O | 0.274
2 | CCOC(=O)CCC(=O)OC1C(OC2C(C)C(OC3CC(C)(OC)C(O)C(C)O3)C(C)C(=O)OC(CC)C(C)(O)C(O)C(C)C(=O)C(C)CC2(C)O)OC(C)CC1N(C)C (centres undefined) | 0.0842
3 | CC1=CC(=O)CC(C)(C)C1(O)/C=C/C(C)=C\C(=O)O (centres undefined) | 0.388
4 | COC1=CC(=O)CC(C)C12Oc1c(Cl)c(OC)cc(OC)c1C2=O (centres undefined) | 0.0156
5 | CC[C@]12CCCN3CCc4c(n(c5ccccc45)C(=O)C1)C32 (some centres undefined) | 0.363
6 | O=c1cc(-c2ccc(O)c(O)c2)oc2cc(O)cc(O)c12 | -1.34
7 | COc1cc2c(cc1OC)C(=O)N(C)CC2 | 0.547
8 | COc1cc(C=O)ccc1O | 0.374
9 | COc1ccc(C(=O)C2C3C4COC(O4)C(=O)C3C3C=Cc4ccccc4N32)c(OC)c1 (centres undefined) | -0.809
10 | O=C(/C=C/c1ccc(O)c(O)c1)O[C@@H]1CC(O)(C(=O)O)CC(O)C1O (some centres undefined) | 0.588
11 | COc1ccc2c(c1)[C@@]1(C)CCC[C@](C)(CO)C1CC2 (some centres undefined) | 0.437
12 | O=C(CCc1ccc(O)cc1)c1c(O)cc(O)cc1O | -0.769
13 | Cc1ncc(CO)c(C=O)c1O | 1.01
14 | CC1CCC2[C@](C)(CO)C(O)CC[C@]2(C)C12CCC(CO)(CCO)O2 (some centres undefined) | 0.9
15 | CN1C(=O)CC[C@H]1c1cccnc1 | -0.0585
16 | CC(C)(S)[C@H](N)C(=O)O | 0.41
17 | CN1C(CC(=O)c2ccccc2)CCC[C@H]1C[C@H](O)c1ccccc1 (some centres undefined) | 0.401
18 | O=C(/C=C/c1ccc(O)cc1)c1ccccc1O | 0.315
19 | COc1ccc2oc(-c3ccccc3)c(OC)c(=O)c2c1 | 0.232
20 | COc1cc2ccc(=O)oc2cc1O | 0.0462

Row | Structure (SMILES) | secreted FVIII-Gluc luciferase Z-score
21 | COC(=O)C1C2CC3c4[nH]c5cc(OC)ccc5c4CCN3CC2CC(OC(=O)c2cc(OC)c(OC)c(OC)c2)C1OC (centres undefined) | -0.436
22 | COC(=O)[C@H]1[C@H]2C[C@H]3c4[nH]c5ccccc5c4CCN3C[C@H]2CC[C@@H]1O | -0.252
23 | Oc1cc(O)c2c(c1)O[C@H](c1ccc(O)c(O)c1)[C@@H](O)C2 | 0.0727
24 | C=C1CC23C[C@@]1(O)CCC2C12C=CC(O)C(C)(C(=O)O1)C2[C@@H]3C(=O)O (some centres undefined) | -0.216
25 | CC1(C)CC[C@]2(C(=O)O)CC[C@]3(C)C(=CCC4[C@@]5(C)CC[C@H](O)C(C)(C)C5[C@H](O)C[C@]43C)C2C1 (some centres undefined) | 0.207
26 | COc1c2ccoc2nc2c(OC)c(OCC(O)C(C)(C)O)ccc12 (centres undefined) | 0.695
27 | COC(=O)C[C@](O)(CCCC(C)(C)O)C(=O)O[C@@H]1C(OC)=C[C@]23CCCN2CCc2cc4c(cc2[C@H]13)OCO4 | -4.72
28 | O=C(O)/C=C/c1ccc(O)c(O)c1 | -0.126
29 | CC(C)(CO)[C@@H](O)C(=O)NCCCO | 1.71
30 | CN1C(CC(=O)c2ccccc2)CCC[C@H]1CC(O)c1ccccc1 (some centres undefined) | -0.246
31 | Nc1ncnc2c1ncn2[C@@H]1O[C@H](CO)[C@@H](O)[C@H]1O | 0.566
32 | O=c1cc(-c2ccccc2)oc2cccc(O)c12 | -0.455
33 | COC(=O)C1(O)CC(O)C(NC(C)=O)C(C(O)C(O)CO)O1 (centres undefined) | 0.68
34 | COc1ccccc1-c1oc2ccccc2c(=O)c1O | -0.65
35 | O=c1cc(-c2ccccc2)oc2c1ccc1ccccc12 | 0.373
36 | COC(=O)[C@@H]1[C@H]2C[C@H]3c4[nH]c5ccccc5c4CCN3C[C@@H]2CC[C@@H]1O | 0.00333
37 | NC(CC(=O)O)C(=O)O (centres undefined) | 0.487
38 | O=c1cc(-c2ccc(O)cc2)oc2cc(O)cc(O)c12 | 0.864
39 | Nc1ccn(C2OC(COP(=O)(O)O)C(O)C2O)c(=O)n1 (centres undefined) | 0.194

Source: the supplement of paper PMC12024529
